Assay results as given in PubChem BioAssay (NCI).
Compounds without any hit were thinned out: in the full panel of roughly 79,000, 15% have a hit. No stated cut-off is given here; in the data, active means growth inhibition above about 70%; inactive means the rest.

How the values were obtained:
[1] = NCI Yeast Anticancer Drug Screen. Data for the rad50 strain (AID 155);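 further: 0% = growth of vehicle-only cultures of the same strain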; settings: S. cerevisiae rad50 strain growth inhibition; at 50.0 µM; active compounds read high
Procedure, shortened: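 Yeast carrying a defined DNA repair defect were exposed to test compounds, and growth was compared with vehicle-treated controls to give percent inhibition.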

[2] = NCI Yeast Anticancer Drug Screen. Data for the mec2-1 strain (AID 157); settings: S. cerevisiae mec2-1 strain, at 50.0 µM, active compounds read high
Procedure, shortened: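 Growth inhibition is read against vehicle-treated controls after compound exposure of the mec2-1 yeast strain, which is defective in DNA damage repair or cell cycle control.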

[3] = NCI Yeast Anticancer Drug Screen. Data for the sgs1 mgt1 strain (AID 161);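 further: 0% = growth of cultures given vehicle only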; settings: S. cerevisiae sgs1 mgt1 strain, at 50.0 µM, active compounds read high
Procedure, shortened: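 This yeast growth screen uses a strain with defined DNA-repair lesions; compound-treated growth is compared with vehicle-treated growth.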

[4] = NCI Yeast Anticancer Drug Screen. Data for the bub3 strain (AID 167); settings: S. cerevisiae bub3 mutant strain, at 50.0 µM, active compounds read high
Procedure, shortened: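 Compounds were applied to a genetically altered yeast strain carrying a cell-cycle control defect. Growth inhibition was scored against vehicle-treated controls.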

[5] = NCI Yeast Anticancer Drug Screen. Data for the mlh1 rad18 strain (AID 175); settings: S. cerevisiae mlh1 rad18 strain growth inhibition; at 50.0 µM; active compounds read high
Procedure, shortened: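 Cells of a genetically altered yeast strain, deficient in DNA damage repair, were treated with compound. Their growth was then compared with that of vehicle-treated cultures to give inhibition.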

[6] = NCI Yeast Anticancer Drug Screen. Data for the cln2 rad14 strain (AID 165);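 further: 0% = growth equal to vehicle treated cultures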; settings: S. cerevisiae cln2 rad14 strain, at 50.0 µM, active compounds read high
Procedure, shortened: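 Growth inhibition, relative to vehicle-treated controls, is the read-out. The test organism is a yeast strain with defined genetic alterations, cln2 rad14.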

Measured: growth inhibition

COC(=O)C(=O)C(C(=O)C(=O)Nc1ccccc1OC)c1nc2ccc([N+](=O)[O-])cc2[nH]c1=O (stereo not given)
inactive: [1] 16.4% | [2] 19.4% | [3] 10.9% | [4] 36.1% | [5] 21.6%

O=C(O)c1cn(C2CC2)c2cc(N3CCNCC3)c(F)cc2c1=O
inactive: [1] 8.9% | [2] -6.4% | [3] -13.1% | [4] -19.5% | [5] -0.35%

CC(=O)[C-](C(C)=O)c1ccccc1.CC(=O)[C-](C(C)=O)c1ccccc1.CC(=O)[C-](C(C)=O)c1ccccc1.[Cl-].[Zr+4]
inactive: [1] 27.4% | [2] 28.8% | [3] 0.35% | [4] 14.8% | [5] 1.65%

O=C(/C=C(\[O-])c1ccccc1)CCCCCCC(=O)/C=C(\[O-])c1ccccc1.O=C(/C=C(\[O-])c1ccccc1)CCCCCCC(=O)/C=C(\[O-])c1ccccc1.O=C(/C=C(\[O-])c1ccccc1)CCCCCCC(=O)/C=C(\[O-])c1ccccc1.[Nd+3].[Nd+3]
inactive: [1] 26.4% | [2] 22.5% | [3] 30.1% | [4] 31.2% | [5] 22.1%

C=C(C)C(=O)OC1CC2(C)OC(=CC2=O)C(C)CC2OC(=O)C(=C)C12 (stereo not given)
inactive: [1] 13.1% | [2] 18.1% | [6] 25.2% | [4] 33.5% | [5] -34.6%

N#Cc1nc(-c2cccc(-c3nc(C#N)c(N)o3)n2)oc1N
inactive: [1] 2.7% | [2] 13.7% | [6] 7.9% | [4] -11.8% | [5] -58.6%

COC(=O)C(=O)C(C(=O)C(=O)Nc1nc2ccc(C)cc2s1)c1nc2ccc([N+](=O)[O-])cc2[nH]c1=O (stereo not given)
inactive: [1] 56.1% | [2] 15.4% | [6] -30.6% | [4] 26.1% | [5] 20.2%

CCC/C(Cl)=N/OC(=O)Nc1cccc(F)c1
inactive: [1] -2.75% | [2] -6.9% | [6] 16.6% | [4] 45% | [5] 41.5%

Cc1ccc2c(/C=C/c3ccc(N(C)C)cc3)ccc(C(C)C)cc1-2
inactive: [1] -5.4% | [2] -41.3% | [3] 19.1% | [4] -22.2% | [5] -53.2%

N#C/C=C1\C=CC(O)C(O)C1OC1OC(CO)C(O)C(O)C1O (stereo not given)
inactive: [1] 21.6% | [2] 7.3% | [6] 27.6% | [4] 12.9% | [5] -62.7%

O=C1NC(N/N=C\c2ccccc2)=N/C1=C/c1ccccc1
inactive: [1] -2.9% | [2] 5.2% | [6] 2.25% | [4] -0.3% | [5] -26.5%
